Measured values: PubChem BioAssay (Tox21)
Inconclusive results are not listed. Entries that show only a call come without a potency. Calls of active or inactive are those of the source. Calls follow the shape of the dose curve; as a rule, active = well fitted cell-killing curve with a large enough effect in the repeat runs; inconclusive = weak or mixed curves, or effect the other way; inactive = flat fitted curve, though single readings scatter.
Potency is read from the fitted curve at half-maximal effect.

Assay: cAMP Responsive Elements (CRE) small molecule antagonists, cell-based qHTS assay: qHTS cell viability counter screen (AID 2060913); also: nearly all actives have a fitted effect of over 40% in size
Details: CRE-bla HEK293T viability, CellTiter-Glo luminescence, 5 h; series mostly up to 92.4 µM
Outline: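 CRE-bla HEK293T cells were seeded in assay medium with 10% dialyzed FBS, incubated 18 hrs at 37 C, then exposed to compounds plus 0.25 uM final NKH477 for 3 hrs. Viability was read by CellTiter-Glo luminescence after 30 min, in the same wells.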
In the case of `CCCCCCCCCc1ccc(OCCOCCO)cc1`, the Potency is reported as 22.8 µM (active). For `O=S(=O)(O)c1ccc(Nc2nc(Nc3ccc(/C=C/c4ccc(Nc5nc(Nc6ccc(S(=O)(=O)O)cc6)nc(N(CCO)CCO)n5)cc4S(=O)(=O)O)c(S(=O)(=O)O)c3)nc(N(CCO)CCO)n2)cc1`, the Potency was “inactive”. With `N=C1C=CC(=C(c2ccc(N)cc2)c2ccc(N)cc2)C=C1` the Potency was 50.8 µM (active). With `CC(C)OC(=O)C(C)(C)Oc1ccc(C(=O)c2ccc(Cl)cc2)cc1` the Potency was “inactive”. With `Cc1nc(Nc2ncc(C(=O)Nc3c(C)cccc3Cl)s2)cc(N2CCN(CCO)CC2)n1` the Potency was “inactive”. With `C=CCNc1nc(NCC=C)nc(N2CCN(C(c3ccc(F)cc3)c3ccc(F)cc3)CC2)n1` the Potency was “inactive”. With `CCCCCCCCN(C)CCCCCCCC` the Potency was “inactive”. In the case of `Nc1cc(=O)[nH]c(N)n1`, the Potency is reported as “inactive”. With `O=Nc1ccc(NO)cc1` the Potency was “inactive”. For `O=C1CCCc2ccccc21`, the Potency was “inactive”. For `CC[C@H]1O[C@]2(CC[C@@H]1C)C[C@@H]1C[C@@H](C/C=C(\C)C[C@@H](C)/C=C/C=C3\CO[C@@H]4[C@H](O)C(C)=C[C@@H](C(=O)O1)[C@]34O)O2`, the Potency was 30.4 µM (active). For `CC(=O)Nc1ccn(C2COC(COC(=O)c3ccccc3)O2)c(=O)n1` (stereo not drawn), the Potency was “inactive”. In the case of `CCCCCCOC(=O)CCCCC`, the Potency is reported as “inactive”. For `CCCCCCCCCCCCCCCCCCO`, the Potency was “inactive”. With `CC1(C)[C@H]2CC[C@](C)(C2)[C@H]1O` the Potency was “inactive”. With `NCc1cccc(C2CCN(C(=O)c3ccc(C#Cc4ccccc4F)o3)CC2)c1` the Potency was 68.6 µM (active). For `COc1cccc(Br)c1`, the Potency was “inactive”. With `CCOC(=O)CC(C)C` the Potency was “inactive”. For `O=S(=O)(O)CCCN1CCOCC1`, the Potency was “inactive”. In the case of `Cn1c(N)nc2nc[nH]c2c1=O`, the Potency is reported as “inactive”. For `CCN(CC)c1cccc(O)c1`, the Potency was “inactive”. For `O=Cc1ccccc1[N+](=O)[O-]`, the Potency was “inactive”. With `CC1CCCCC1` the Potency was “inactive”.
